The list is not random: actives were taken first. Their share in the collection is about 15%.
ALOX12 inh = blocks human arachidonate 12S-lipoxygenase; P18054; 580,000 compounds, 1.1% hits; Potency, µM (doses to about 108 µM), usual class: inhibitors; purified 12hLO, xylenol orange hydroperoxide absorbance; AID 1671190
Target sequence (P18054 whole entry, looked up): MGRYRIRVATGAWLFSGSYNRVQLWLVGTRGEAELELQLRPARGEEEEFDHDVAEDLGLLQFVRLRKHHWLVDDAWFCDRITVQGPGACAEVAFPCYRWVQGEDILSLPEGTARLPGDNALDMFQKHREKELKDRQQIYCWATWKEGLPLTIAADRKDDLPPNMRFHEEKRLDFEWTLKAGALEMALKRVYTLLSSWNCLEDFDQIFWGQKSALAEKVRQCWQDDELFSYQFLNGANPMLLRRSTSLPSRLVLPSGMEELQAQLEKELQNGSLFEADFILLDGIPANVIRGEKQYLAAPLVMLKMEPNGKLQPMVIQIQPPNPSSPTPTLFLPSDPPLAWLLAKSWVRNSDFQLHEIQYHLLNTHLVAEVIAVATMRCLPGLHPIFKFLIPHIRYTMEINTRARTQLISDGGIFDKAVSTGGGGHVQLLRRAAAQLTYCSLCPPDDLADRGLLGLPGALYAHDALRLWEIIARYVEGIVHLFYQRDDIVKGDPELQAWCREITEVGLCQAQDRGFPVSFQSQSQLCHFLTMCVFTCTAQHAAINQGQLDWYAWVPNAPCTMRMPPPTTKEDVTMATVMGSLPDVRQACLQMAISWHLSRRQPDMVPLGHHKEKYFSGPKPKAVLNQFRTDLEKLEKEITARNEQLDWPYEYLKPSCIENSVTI
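Hydroperoxide product was detected by ferrous iron/xylenol orange as the 573 to 405 nm absorbance ratio. Arachidonic acid at 40 uM (final) was turned over for 30 min at room temperature by 150 nM human 12hLO, pH 7.0 Hepes buffer, after 15 min compound preincubation.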
ELG1 repair inh = blocks ELG1-dependent DNA repair in HEK293T cells; Potency, µM (doses to about 46.1 µM), most hits filed as inhibitors; 330,000 compounds, 2.3% hits; HEK293T ELG1-luciferase reporter, luminescence, 16 h; DNA damage induced by 5-fluorouridine; further: nearly all actives have a fitted effect of over 55% in size
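Luminescence from the luciferase reporter, measured 30 min after ONE-Glo reagent at room temperature, was the read-out. Beforehand, 2,000 cells per well were exposed for 16 hr at 37 °C to 5-fluorouridine together with compound or vehicle.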
DT40 TDP1 no CPT = qHTS for Inhibitors of human tyrosyl-DNA phosphodiesterase 1 (TDP1): qHTS in cells in absence of CPT | DT40 Tdp1-/- hTDP1 cells, no CPT, ATP luminescence, 48 h | Potency, µM (titrated, usually from 46.2 µM), actives largely listed as inhibitors | 420,000 compounds, 15% hits | AID 686978, 2013; further: nearly all actives have a fitted effect of over 55% in size
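Chicken DT40 Tdp1-/- cells complemented with human TDP1, screened without camptothecin (DMSO vehicle only), 400 cells/well. Compounds pin-transferred, cells incubated at 37 °C for at least 48 hr. Growth read as ATP-dependent luminescence (CellTiter-Glo, 30 min at RT).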
RORgamma inh = ROR gamma (mouse) transcription inhibition; Potency, µM (titrated, usually from 53.6 µM), most hits filed as inhibitors; 310,000 compounds, 5.4% hits; P51450; Drosophila S2 Gal4-RORgamma UAS-luciferase reporter, 20 h; further: nearly all actives have a fitted effect of over 60% in size
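Compounds are pin-transferred onto Drosophila Schneider cells expressing a copper-inducible Gal4–ROR gamma transactivation domain fusion. After 1 hr, copper sulfate is added to 700 uM final; luciferase is read 20 hr later.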
DT40 TDP1 CPT = growth inhibition of DT40 Tdp1-/-;hTDP1 cells with camptothecin (screen for TDP1 inhibitors) | 420,000 compounds, 12% hits | chicken DT40 Tdp1-/-;hTDP1 cells + 20 nM CPT, ATP luminescence, 48 h | AID 686979 | Potency, µM (doses to about 46.2 µM), hits mostly inhibitors; further: nearly all actives have a fitted effect of over 55% in size
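Chicken DT40 Tdp1-/- cells complemented with human TDP1, 400 cells/well, exposed to compounds plus 20 nM camptothecin for at least 48 h at 37 C; viability read as ATP content by CellTiter-Glo luminescence.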
VP16 counter = counter-screen for ROR gamma inhibitors: Gal4-VP16 reporter; Drosophila S2 Gal4-VP16 UAS-luciferase, luminescence, 20 h; Potency, µM (top dose mostly 53.6 µM), hits mostly inhibitors; 310,000 compounds, 3.5% hits; AID 2546;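 further: Gal4-VP16 expression switched on by copper sulfate through the metallothionein promoter; nearly all actives have a fitted effect of over 50% in size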
Hits are given with their value; i = inactive; ? = inconclusive; nt = not tested or not shown. The call rests on the fitted dose curve; in most records, active means well fitted curve in the direction sought with a large enough effect; inconclusive means small, poorly fitted or top-dose-only effect, or another doubt; inactive means no such curve, though single readings can be large; an effect the other way counts as inactive or inconclusive.

SMILES	ALOX12 inh	ELG1 repair inh	DT40 TDP1 no CPT	RORgamma inh	DT40 TDP1 CPT	VP16 counter
CCOc1cc(CNCCO)cc(Br)c1OCc1ccc(Cl)cc1Cl	i	?	15µM	i	16µM	?
CCOc1cc(C(N)=O)cc(Cl)c1OCC	i	i	23.1µM	i	?	i
CCOc1cccc2sc(Nc3nc4ccc(NC(C)=O)cc4s3)nc12	i	?	?	3.5µM	18µM	4µM
Oc1c(N=Nc2ccccc2)sc2ccccc12	i	?	i	i	i	?
CCOC(=O)c1ccc(Nc2nnc(C(C)(C)C)c(=O)[nH]2)cc1	i	?	23.1µM	i	?	i
CCOc1ccc(-c2cn(-c3ccc(C)cc3)c(SCC(=O)Nc3ccc(C)cc3)n2)cc1	i	nt	?	nt	?	nt
CC(C)(C)NC(=O)C[C@H]1C[C@H](C(=O)N2CCOCC2)[C@@]2(C)c3[nH]c4ccc(Cl)cc4c3CCN2C1=O	i	i	i	nt	i	nt
COc1ccc(C)cc1N(C(=O)c1snc(C(N)=O)c1N)C(C(=O)NC1CCCC1)c1ccc(F)cc1 (configuration not stated)	i	i	16µM	i	?	i
C[C@@H]1CN(C(=O)c2ccc(-c3nnn(C)n3)cc2)C[C@@]1(O)C1CC1	i	nt	nt	nt	nt	nt
COc1ccc(/C=C/C(=O)Nc2ccccc2C(=O)N2CCCC2)cc1	i	i	i	i	i	i
COc1ccc2c(ccn2CC(=O)NCC2CCC(C(=O)O)CC2)c1 (configuration not stated)	i	nt	nt	nt	nt	nt
CCCCn1nc(C(=O)Nc2ccc(OC)c(OC(F)F)c2)c2ccccc2c1=O	i	nt	nt	nt	nt	nt
CCOC(=O)Cc1csc(NC(=O)COc2ccccc2)n1	i	i	i	?	i	i
O=C(/C=C/c1ccc([N+](=O)[O-])cc1)c1ccccc1	i	nt	nt	nt	nt	nt
CCCN(CCC)c1nc(N)c(C#N)c(CC#N)c1C#N	nt	i	23.1µM	i	14.6µM	i
Cc1ccc(N(Cc2ccco2)C(=O)c2ccc(N3CCCCC3)c([N+](=O)[O-])c2)cc1	i	i	5.8µM	?	21µM	i
COc1ccc(C)cc1S(=O)(=O)N1CCC(C(=O)NCCC2=CCCCC2)CC1	i	i	?	i	?	i
O=C(CSc1ncccn1)Nc1nc2ccccc2s1	i	nt	nt	nt	nt	nt
CCc1ccc(CN(Cc2ccco2)C(=O)c2cc(-c3ccc(Cl)cc3)on2)cc1	i	nt	14.6µM	nt	?	nt
CNc1oc(-c2ccccc2F)nc1S(=O)(=O)c1ccc2c(c1)OCCO2	i	nt	nt	nt	nt	nt
CCOc1cc(CNCCO)cc(Br)c1OCc1cccs1	i	i	18µM	?	15µM	i
CC(C)(C)n1nnnc1C(c1ccc(C(F)(F)F)cc1)N(Cc1ccccc1)Cc1ccco1 (configuration not stated)	i	i	?	6.31µM	20.6µM	3.98µM
O=C(NC1=NCCS1)c1sc2ccccc2c1Cl	i	?	?	?	i	?
COC(=O)c1ccc(NC(=O)c2ccccc2OCC(=O)Nc2ccc(Br)cc2)cc1	nt	nt	10µM	nt	?	nt
COc1ccc(C(C)=O)cc1CSc1ccccc1C(=O)O	i	nt	nt	nt	nt	nt
SMILES	ALOX12 inh	ELG1 repair inh	DT40 TDP1 no CPT	RORgamma inh	DT40 TDP1 CPT	VP16 counter
NC(=O)C1CCN(CC(=O)Nc2ccc(Br)cc2)CC1	i	nt	nt	nt	nt	nt
CCN(CC)C(=O)N1c2ccccc2CC(N(CC)CC)c2ccccc21 (configuration not stated)	i	i	5.8µM	i	7.3µM	i
COC(=O)c1ccc(NC(=S)NCC2CC2)cc1	i	i	i	11µM	i	?
CNC(=O)COc1ccccc1C(=O)Nc1ccccc1	nt	nt	i	nt	i	nt
Nn1c(SCC(=O)Nc2cccc(C(F)(F)F)c2)nnc1-c1cc(-c2ccc(Cl)cc2)n[nH]1	i	nt	nt	nt	nt	nt
CN(C)S(=O)(=O)c1cccc(-c2nn(-c3ccccc3)cc2/C=C2\SC(=S)NC2=O)c1	?	23.1µM	?	12.6µM	?	?
CC#CCn1cc2c3c(cccc31)[C@H](CC(C)C)N[C@H](C(=O)NCc1ccccc1)C2	i	nt	nt	nt	nt	nt
Cc1cn(-c2ccccc2)c(C)c1/C=N\Nc1nc(N2CCOCC2)nc(N2CCOCC2)n1	i	8.2µM	?	i	?	i
O=C(NC1=NCCS1)c1sc2cc(Cl)cc(Cl)c2c1Cl	i	i	?	6.3µM	?	?
O=C(c1ccco1)[C@@H]1[C@@H]2C(=O)N(c3ccc(F)cc3)C(=O)[C@@H]2[C@H]2C=Cc3ccccc3N21	?	i	18.4µM	?	6.51µM	?
COc1cccc(C(=O)N2CCCC(c3noc(COc4ccccc4)n3)C2)c1 (configuration not stated)	i	nt	nt	nt	nt	nt
COc1cccc(/C=N/n2c(-c3cc(C)[nH]n3)n[nH]c2=S)c1O	i	i	i	?	i	i
CC(=O)c1ccc(N2CCN(C(C(=O)O)c3cn(C)c4ccc(C(=O)O)cc34)CC2)cc1 (configuration not stated)	i	nt	nt	nt	nt	nt
CN(C)c1nc(=NCc2cccs2)ss1	16µM	nt	0.029µM	nt	0.026µM	nt
CCOC(=O)C1=C(CN2CCCCC2)NC(=O)NC1c1ccc(OC)cc1 (configuration not stated)	45µM	nt	i	nt	i	nt
COc1cc2c(c3oc(=O)cc(CC(=O)O)c13)CCC(C)(C)O2	?	i	i	i	i	i
O=C(NCc1ccc(F)cc1)N1CCC2(CC1)N(CC1CC1)C(=O)CS2=O (configuration not stated)	i	nt	nt	nt	nt	nt
Cc1cccc(Cn2c(Sc3ncccn3)nc3c2c(=O)[nH]c(=O)n3C)c1	i	nt	nt	nt	nt	nt
C/C(Cn1nnc([N+](=O)[O-])n1)=N\NC(=O)c1ccc(O)cc1	i	?	13µM	2.8µM	15µM	7.9µM
O=[N+]([O-])c1cnc(NS(=O)(=O)c2ccccc2[N+](=O)[O-])s1	39.8µM	nt	nt	nt	nt	nt
CCC1Oc2ccc(NC(=O)COC)cc2CN(Cc2cc(F)cc(F)c2)C1=O (configuration not stated)	i	nt	nt	nt	nt	nt
CNC(=O)c1ccsc1NC(=O)c1sc2ccccc2c1Cl	i	?	?	i	13µM	i
Cn1c(=O)c(C(=O)CCl)c(N)n(Cc2ccccc2)c1=O	?	?	4.6µM	i	4.1µM	?
CCc1ccc(C2C(C(=O)N3CCCCC3)=C(C)NC3=C2C(=O)CC(C)(C)C3)cc1 (configuration not stated)	i	nt	nt	nt	nt	nt
O=C1CCCN2N=C(SCC(=O)Nc3cccc(Cl)c3)SC2=N1	i	?	21µM	?	16µM	i
CCC(C)NC(=O)c1ccccc1NC(=O)c1ccc(CSc2ccccc2)cc1 (configuration not stated)	i	i	?	i	?	?
COC(=O)c1ccc(COc2ccc(C(C)(C)C)cc2)o1	i	?	?	i	?	i
CN(C)c1ccc(O)c2c1CC1CC3C(N(C)C)C(=O)C(C(N)=O)=C(O)[C@@]3(O)C(=O)C1=C2O (some centres not stated)	i	nt	1.8µM	nt	2.1µM	nt
COc1ccccc1Cc1c(-c2ccc(F)cc2)nc2c3ccccc3ccn12	i	nt	nt	nt	nt	nt

Source: PubChem
